The list is not random: actives were taken first. Their share in the collection is about 19%.
TDP1 cell noCPT: qHTS for Inhibitors of human tyrosyl-DNA phosphodiesterase 1 (TDP1): qHTS in cells in absence of CPT | DT40 Tdp1-/- hTDP1 cells, no CPT, ATP luminescence, 48 h | Potency, µM (highest dose often 46.2 µM), without a hit: at the highest dose activity change, negative = growth inhibition, most hits filed as inhibitors | actives 15% (n = 420,000) | AID 686978, 2013; also: potency is read from the fitted curve at half-maximal effect; % is scaled to controls: 0 for no effect and ±100 for the full control effect; nearly all actives have a fitted effect of over 55% in size
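Cells were dispensed at 400 per well, compounds added by pin tool, plates incubated ≥48 hr at 37 °C, then CellTiter-Glo added for 30 min at room temperature before luminescence reading. Line: DT40 Tdp1-/- complemented with hTDP1; camptothecin omitted.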
HepG2 viability: kills HepG2 cells in TGF-b inhibitor counter-screen | HepG2 CAGA-GFP viability, ATP luminescence, 18 h | Potency, µM (titrated, usually from 46.1 µM), for inactives: top-dose activity change, negative = cytotoxicity, hits mostly cytotoxic | actives 0.76% (n = 410,000) | AID 588856; also: potency is read from the fitted curve at half-maximal effect
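CellTiter-Glo luminescence gave cytotoxicity after 18 hours at 37 degrees C. The cells were HepG2 CAGA-GFP in 1% FBS DMEM, stimulated with 500 pg/mL TGF-beta after compound addition. %Activity was normalised to no-cell wells (complete cell-killing) and DMSO (no toxicity), and curves were fitted and classified.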
TGFb inhibitor: inhibitors of TGF-b signaling; AID 588855; actives 1.2% (n = 410,000); HepG2 CAGA-GFP TGF-b/SMAD3 reporter, GFP fluorescence, 18 h; TGF-beta stimulated, 500 pg/mL final; Potency, µM (series often up to 46.1 µM), for inactives: at the top dose activity, negative = inhibition, actives largely listed as inhibitors; also: potency is read from the fitted curve at half-maximal effect; % is scaled to controls: 0 for no effect and ±100 for the full control effect; nearly all actives have a fitted effect of over 65% in size
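TGF-beta reporter screen: HEPG2 CAGA-GFP, 1% FBS, 500 pg/mL TGF-beta final, 18 h; per-cell GFP summed per well; curves fitted and categorized by class.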
TDP1 cell CPT: growth inhibition of DT40 Tdp1-/-;hTDP1 cells with camptothecin (screen for TDP1 inhibitors); chicken DT40 Tdp1-/-;hTDP1 cells + 20 nM CPT, ATP luminescence, 48 h; Potency, µM (titrated, usually from 46.2 µM), for inactives: top-dose activity change, negative = growth inhibition, most hits filed as inhibitors; actives 12% (n = 420,000); AID 686979; also: potency is read from the fitted curve at half-maximal effect; % is scaled to controls: 0 for no effect and ±100 for the full control effect; nearly all actives have a fitted effect of over 55% in size
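Chicken DT40 Tdp1-/- cells complemented with human TDP1, 400 cells/well, exposed to compounds plus 20 nM camptothecin for at least 48 h at 37 C; viability read as ATP content by CellTiter-Glo luminescence.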
TDP1 block: blocks human tyrosyl-DNA phosphodiesterase 1. Q9NUW8. recombinant TDP1, AlphaScreen DNA substrate cleavage. Potency, µM (top dose mostly 130 µM), for inactives: top-dose activity change, negative = inhibition, most hits filed as inhibitors. actives 0.28% (n = 350,000). AID 485290; also: potency is read from the fitted curve at half-maximal effect; % is scaled to controls: 0 for no effect and ±100 for the full control effect; nearly all actives have a fitted effect of over 40% in size
Target sequence (Q9NUW8 whole entry, looked up): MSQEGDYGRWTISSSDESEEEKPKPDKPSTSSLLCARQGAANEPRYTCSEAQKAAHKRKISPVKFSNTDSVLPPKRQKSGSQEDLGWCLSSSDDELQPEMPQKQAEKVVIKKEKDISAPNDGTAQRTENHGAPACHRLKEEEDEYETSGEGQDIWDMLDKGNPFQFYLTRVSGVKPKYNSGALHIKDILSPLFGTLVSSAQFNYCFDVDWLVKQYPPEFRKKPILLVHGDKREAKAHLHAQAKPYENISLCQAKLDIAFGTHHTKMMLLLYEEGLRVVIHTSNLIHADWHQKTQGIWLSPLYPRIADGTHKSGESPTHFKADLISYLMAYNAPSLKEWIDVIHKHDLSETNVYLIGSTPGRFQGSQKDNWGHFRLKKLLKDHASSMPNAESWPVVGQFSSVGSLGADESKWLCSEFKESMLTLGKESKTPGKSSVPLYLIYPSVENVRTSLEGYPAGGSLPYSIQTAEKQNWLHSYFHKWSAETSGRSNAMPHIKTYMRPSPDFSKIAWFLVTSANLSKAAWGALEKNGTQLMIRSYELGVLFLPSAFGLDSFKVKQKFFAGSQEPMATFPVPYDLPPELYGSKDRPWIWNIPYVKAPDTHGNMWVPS
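Recombinant E. coli-expressed Tdp1 (1 nM) preincubated with compound 15 min at RT, then 5'-biotin/3'-phosphotyrosine-FITC DNA substrate (15 nM) added for 5 min. AlphaScreen beads (10 ug/ml) added, 10 min RT; tyrosine-FITC cleavage read as signal loss.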
IL-1B inflam inh: blocks inflammasome-driven IL-1 beta release; activity change, % at 57.5 µM; THP-1 LPS/ATP IL-1B secretion, AlphaLISA, 16 h; active compounds read low; actives 4.7% (n = 360,000); in the data active = activity change below about -50%; inconclusive = mostly about -30% to -49%; also: % is scaled to controls: 0 for no effect and ±100 for the full control effect
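Secreted IL-1B measured by AlphaLISA bead assay after 16 h compound exposure of THP-1 cells; compounds (final up to 57.5 uM) added 1 h before LPS (250 ng/mL) and ATP (1.25 mM) stimulation; lower signal means less secretion.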
An asterisk follows results filed as active; ? = inconclusive; . = no result shown; [ ] = remark or other dose. Unless noted, calls follow the shape of the dose curve; as a rule, active = well fitted curve in the direction sought with a large enough effect; inconclusive = small, poorly fitted or top-dose-only effect, or another doubt; inactive = no such curve, though single readings can be large; an effect the other way counts as inactive or inconclusive.

SMILES | TDP1 cell noCPT | HepG2 viability | TGFb inhibitor | TDP1 cell CPT | TDP1 block | IL-1B inflam inh
COc1ccc(NC(=O)CCC2COc3ccccc3O2)c(OC)c1 (centres undefined) | ? | -7.6% | -8.1% | 8.5% | 6.8% | -1.8
CCc1ccc(S(=O)(=O)NC2CC(C)(C)NC(C)(C)C2)cc1 | -21.8% | -14.5% | 10.8% | -11.2% | . | -16.3
CCCCOc1ccc(CNC(=O)CN2CCSc3ccccc32)cc1 | . | -31.2% | ? | . | 8.9% | .
Oc1ccc(C(=S)N2CCN(c3cccc(Cl)c3)CC2)cc1 | ? | 2.9% | ? | ? | 5.5% | -93.1*
Cc1ccc(Cl)cc1N1CCN(C(=O)C2CCN(c3nnc(-n4cccc4)s3)CC2)CC1 | 16.4µM* | -20.5% | ? | ? | 4.3% | -18.7
O=C(CC(=O)c1c(F)cccc1Cl)c1ccccc1O | 11.6µM* | -24.6% | ? | ? | . | 6.8
O=C(NCCCN1CCOCC1)c1cccc(S(=O)(=O)N2CCc3ccccc3C2)c1 | ? | -12.9% | -4.9% | ? | 4.2% | -3.8
Cc1c(C(=O)NCC2COc3ccccc3O2)oc2ccc(S(=O)(=O)N3CC(C)CC(C)C3)cc12 (centres undefined) | 12.6µM* | -29.7% | -22.8% | 18.4µM* | 2.6% | -15.2
COc1cccc2c1N(C)C(=O)CC21C=CC(=O)C=C1 | . | -28.7% | -22.9% | . | 3.8% | .
Cn1cc(Br)c(C(=O)N/N=C/c2cc3ccccc3nc2Cl)n1 | 20.6µM* | 9.3% | -9.3% | ? | 3.1% | -24.2
Cc1ccc(N(C(C)C(=O)Nc2ccc3c(c2)OCO3)S(C)(=O)=O)cc1 (centres undefined) | 20.6µM* | 11.1% | 23.4% | 13µM* | 3.3% | -4.4
Cc1cc(N2CCCC2=O)ccc1S(=O)(=O)NCCOc1ccccc1 | 14.6µM* | -3.2% | 1.0% | 18.4µM* | -2.6% | 20.0
COc1ccc(C2NC(=O)NC(C)=C2C(=O)OC2CCCCC2)cc1 (centres undefined) | ? | 1.8% | -9.5% | 18.4µM* | . | -25.5
CCCCc1ccc(NC(=O)CSC2=C(C#N)C(c3ccco3)C3=C(CCCC3=O)N2)cc1 (centres undefined) | ? | -21.6% | ? | ? | -13.2% | -86.0*
O=C(CCNC(=O)C1CCN(S(=O)(=O)c2ccc(F)cc2)CC1)NCc1ccc(Cl)cc1 | -17.3% | -27.0% | -24.4% | -8.3% | 1.5% | 18.2
CN(CC(=O)Nc1cccc(F)c1)C(=O)c1ccc(N2CCCC2)c([N+](=O)[O-])c1 | 16.4µM* | -0.1% | 13.1% | 16.4µM* | -7.0%[0.505 µM] | -13.6
O=C(Cn1ncc(Cl)c(Cl)c1=O)NC1CCCCC1 | 14.6µM* | 12.2% | -26.8% | 10.3µM* | -5.0%[56.1 µM] | -99.8*
CC(=O)Nc1ccc(OCc2cccc([N+](=O)[O-])c2)cc1 | ? | -16.6% | -4.2% | 16.4% | 3.7% | 0.0
CCOc1ccc(C(=O)Nc2ccc3c(c2)OCO3)cc1OCC | -7.6% | -0.5% | -4.1% | -2.8% | 4.5% | 8.5
Cc1nc(N2CCN(C)CC2)c2nnn(Cc3ccccc3)c2n1 | ? | . | . | -17.6% | . | .
C[C@@H]1CCCCO[C@@H](CN(C)C(=O)Cc2ccccc2)[C@@H](C)CN([C@H](C)CO)C(=O)c2cc(NC(=O)C3CCCCC3)ccc2O1 | -6.2% | 1.5% | 6.8% | ? | . | -21.3

Assay outcomes (PubChem BioAssay)
